Shown are actives, neighbours in structure and some others; about 12% of the full set was active somewhere.
PI5P4K alpha inh: qHTS for Inhibitors of phosphatidylinositol 5-phosphate 4-kinase (PI5P4K); PI5P4Kalpha enzyme, ADP-Glo luminescence, 60 min; stronger effect = lower value; max response, %; actives 1.2% (n = 330,000); active = max response of -50% or lower; inconclusive = between -30% and -50%; inactive = -30% or higher; note: value at the top dose of about 77 µM; % is set by controls: 0 for no effect and ±100 for the full control effect
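Reactions run in 0.038 M HEPES pH 7.4, 0.28 mM EGTA, 0.1% CHAPS and 5% DMSO, with PI5P4Kalpha, substrate, compound and 5 microM ATP final, one hour at room temperature. Readout is ADP-Glo luminescence.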
PLK1 PBD block: qHTS for Inhibitors of PLK1-PDB (polo-like kinase 1 - polo-box domain): Primary Screen; Serine/threonine-protein kinase PLK1 (Homo sapiens), P53350; Plk1 PBD binding of FITC phosphopeptide, fluorescence polarization; Potency, µM, without a hit: max response, negative = inhibition, most hits filed as inhibitors; actives 2.8% (n = 360,000); AID 720504, 2013; note: potency is the fitted concentration of half-maximal effect; series mostly up to about 57 µM; % is set by controls: 0 for no effect and ±100 for the full control effect; nearly all actives have a fitted effect of over 65% in size
BAZ2B inh: qHTS Assay for Inhibitors of BAZ2B. Bromodomain adjacent to zinc finger domain protein 2B (Homo sapiens), Q9UIF8. AlphaScreen BAZ2B-H3K14Ac peptide displacement. Potency, µM (highest dose often 114 µM), for the others: at the top dose activity change, negative = inhibition, actives largely listed as inhibitors. actives 4.4% (n = 360,000); note: potency is the fitted concentration of half-maximal effect; % is set by controls: 0 for no effect and ±100 for the full control effect; nearly all actives have a fitted effect of over 60% in size
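BAZ2B 50 nM plus b-H3(5-23)K14Ac 50 nM, PBS pH 7.4/0.01% Tween-20, 30 min RT; compound added (max 110 uM), 30 min RT; streptavidin donor/Ni-chelate acceptor beads 10 ug/mL final, 20 min dark; AlphaScreen read.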
JMJD2A Tudor inh: qHTS Assay for Inhibitors of JMJD2A-Tudor Domain; actives 4.4% (n = 390,000); AID 504339, 2011; Potency, µM (titrated, usually from 114 µM), for the others: at the top dose activity change, negative = inhibition, most hits filed as inhibitors; AlphaScreen JMJD2A-Tudor / H3K4me3 peptide binding; Lysine-specific demethylase 4A (Homo sapiens), O75164; note: potency is the fitted concentration of half-maximal effect; % is set by controls: 0 for no effect and ±100 for the full control effect; nearly all actives have a fitted effect of over 50% in size
Target sequence (O75164 whole entry, looked up, the tested form may be a part): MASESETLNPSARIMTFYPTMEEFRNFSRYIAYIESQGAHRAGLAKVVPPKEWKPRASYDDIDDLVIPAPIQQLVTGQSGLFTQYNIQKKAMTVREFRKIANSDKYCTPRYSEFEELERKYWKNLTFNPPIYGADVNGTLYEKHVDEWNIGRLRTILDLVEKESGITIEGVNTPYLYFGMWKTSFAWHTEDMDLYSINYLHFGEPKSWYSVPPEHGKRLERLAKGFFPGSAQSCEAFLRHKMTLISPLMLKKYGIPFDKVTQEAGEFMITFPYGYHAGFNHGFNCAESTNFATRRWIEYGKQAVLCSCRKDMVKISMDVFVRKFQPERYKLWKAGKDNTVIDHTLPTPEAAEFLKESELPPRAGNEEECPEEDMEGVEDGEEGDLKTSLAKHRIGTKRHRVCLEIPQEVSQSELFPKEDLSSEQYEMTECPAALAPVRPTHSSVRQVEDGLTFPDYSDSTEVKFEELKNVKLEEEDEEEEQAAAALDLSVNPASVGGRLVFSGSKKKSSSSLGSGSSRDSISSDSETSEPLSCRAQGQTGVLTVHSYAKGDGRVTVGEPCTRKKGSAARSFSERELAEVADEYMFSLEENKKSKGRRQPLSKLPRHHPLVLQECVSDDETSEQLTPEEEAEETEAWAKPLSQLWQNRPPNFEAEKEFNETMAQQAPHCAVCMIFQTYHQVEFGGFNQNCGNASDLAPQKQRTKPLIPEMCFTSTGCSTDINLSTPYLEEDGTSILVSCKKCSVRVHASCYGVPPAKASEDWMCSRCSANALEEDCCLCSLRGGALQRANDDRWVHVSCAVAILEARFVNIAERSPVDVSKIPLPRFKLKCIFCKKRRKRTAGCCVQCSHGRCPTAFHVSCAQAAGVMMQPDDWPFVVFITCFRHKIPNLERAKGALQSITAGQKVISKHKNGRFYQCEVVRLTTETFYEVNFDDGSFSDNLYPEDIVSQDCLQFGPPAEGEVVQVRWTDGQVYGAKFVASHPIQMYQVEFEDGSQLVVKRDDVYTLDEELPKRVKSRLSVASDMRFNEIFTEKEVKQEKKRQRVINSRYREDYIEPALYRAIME
G9a block: qHTS Assay for Inhibitors of Histone Lysine Methyltransferase G9a | Histone-lysine N-methyltransferase EHMT2 (Homo sapiens), Q96KQ7 | G9a H3K9 monomethylation, AlphaScreen, 2 h | Potency, µM (highest dose often 102 µM), for inactives: top-dose activity, negative = inhibition, usual class: inhibitors | actives 8.8% (n = 350,000); note: potency is the fitted concentration of half-maximal effect; % is set by controls: 0 for no effect and ±100 for the full control effect; nearly all actives have a fitted effect of over 75% in size
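Step 1: enzyme (final 20 nM) with compound, 15 min RT. Step 2: substrate peptide 500 nM and SAM 20 uM, 2 h RT. Step 3: anti-H3K9me1 antibody and AlphaScreen beads, 10 min, then plate read.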
HP1b chromo inh: HTS for Inhibitors of HP1-beta Chromodomain Interactions with Methylated Histone Tails | Chromobox protein homolog 1 (Homo sapiens), P83916 | AlphaScreen HP1-beta / biotin-H3K9me3 peptide binding | Potency, µM (titrated, usually from 114 µM), for inactives: top-dose activity change, negative = inhibition, most hits filed as inhibitors | actives 0.56% (n = 390,000) | AID 540317, 2011; note: potency is the fitted concentration of half-maximal effect; nearly all actives have a fitted effect of over 70% in size
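Compound inhibition of the preformed complex between 50 nM HP1-beta and 50 nM biotinylated H3K9me3 peptide was read by AlphaScreen. Buffer was PBS pH 7.4 with 0.01% Tween-20. Incubations ran 30 min at room temperature, with 10 ug/mL donor/acceptor beads.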
An asterisk follows results filed as active; u = inconclusive; x = no result given; ! = repeats disagree; [ ] = remark or other dose. Unless noted, calls come from the whole dose curve; as a rule, active = well fitted curve in the direction sought with a large enough effect; inconclusive = small, poorly fitted or top-dose-only effect, or another doubt; inactive = no such curve, though single readings can be large; an effect the other way counts as inactive or inconclusive.

SMILES | PI5P4K alpha inh | PLK1 PBD block | BAZ2B inh | JMJD2A Tudor inh | G9a block | HP1b chromo inh
NS(=O)(=O)c1cc2c(cc1Cl)NC(CSCc1ccccc1)=NS2(=O)=O | -2 | -2% | 89µM* | 0% | -126%[59 µM] | 15%
COc1cc(/C=N/Nc2nc(C)cc(=O)[nH]2)ccc1O | -1 | 4% | -3% | 3% | 29%[0.501 µM] | 45%
COc1ccc2cc(CN(CCc3ccccc3)Cc3nnnn3CC3CCCO3)c(=O)[nH]c2c1 (stereo not drawn) | x | -12% | 1% | -21% | -33% | 5%
COc1cc2[nH]c(C)c(-c3ccccc3)c(=O)c2cc1Cl | 0 | -14% | x | x | x | x
CCc1ccc(-n2c(CCC(=O)O)ccc2-c2cccs2)cc1 | x | x | u | u | 10µM* | u
O=C(CN(Cc1ccccc1)C(=O)CCC(=O)Nc1ccccn1)NCc1ccc(F)cc1 | -2 | -2% | -20% | -3% | 11% | 9%
CSc1ncc(Cl)c(C(=O)Nc2nnc(SC/C=C/c3ccccc3)s2)n1 | x | u | 20% | -32% | u | -11%
COc1cc2c(cc1OC)CN(Cc1ccc(OC)c(C)c1OC)CC2 | x | -4% | 50µM* | 1.6µM* | u | -56%
CCn1c(=O)n(-c2ccc(F)cc2)c(=O)c2sc3ccccc3c21 | x | x | 4% | -13% | 1%[59 µM] | 58%
O=C(O)CCCCCN1C(=O)/C(=C\c2cn(-c3ccccc3)nc2-c2cccs2)SC1=S | 0 | 50% | 13µM* | 40µM* | 16µM* | -22%
OC(C#CCN1CCCC1)(c1ccccc1)c1ccccc1 | -5 | -5% | -4% | -14% | -11%[12.7 µM] | 8%
N#Cc1ccccc1Sc1ccccc1C(=O)NCC(c1ccco1)N1CCCC1 (stereo not drawn) | -10 | -10% | 50µM* | u | 2.8µM* | u
CCOC(=O)Cn1cc(C#N)c2cccc(CC)c21 | 5 | -12% | -7% | -5% | 14% | 33%
CCN(CC)c1ccc(/C=c2\sc3nnc(-c4ccccc4Cl)n3c2=O)cc1 | 6 | -15% | -26% | -12% | u | -1%
O=C(NCc1n[nH]c(=S)n1-c1ccc(Br)cc1)c1cccs1 | -1 | u | -16% | 25µM* | 10µM* | 2%
CN(C)c1ccc(NC(=S)c2ccccn2)cc1 | -14 | 13µM* | 2.8µM* | 11µM* | 8.9µM* | 13µM*
C#CCOCCOCCOCCNc1nc(N2CCN(C(=O)[C@H]([C@@H](C)CC)n3cc([C@@H](N)CO)nn3)CC2)nc(N2CCN(C(=O)[C@H](Cc3ccc(O)cc3)n3cc([C@@H](N)CC(C)C)nn3)CC2)n1 | -3 | 3% | 32µM* | 56µM* | u | -11%
Cc1ccccc1OCc1n[nH]c(=S)n1-c1ccccc1 | -3 | -12% | -31% | -34% | 10µM* | 16%
Nc1nc(N)c(N=Nc2ccc(Cl)cc2)c(=O)[nH]1 | -77* | -10% | -7% | -27% | 2% | 8%
Cn1c(SCC(N)=O)nnc1-c1ccc(S(=O)(=O)N2CCCC2)cc1 | 16 | -7% | -3% | -4% | 4% | 14%
N#Cc1nc(COc2ccc(-c3ccccc3)cc2)oc1N1CCC(C(N)=O)CC1 | x | x | x | -30% | x | 10%
CCOC(=O)CN1C(=O)C(O)(CC(=O)c2cc(OC)ccc2OC)c2ccccc21 (stereo not drawn) | x | x | 1% | -15% | -9%[59 µM] | 31%
S=C(NCC1CCCO1)Nc1ccc(Cl)c(Cl)c1 (stereo not drawn) | -11 | 12µM* | -18% | u | -7% | 40%
Nc1ccc(N=Nc2ccccc2)c2ccccc12 | 20 | -3% | 11µM* | 35µM* | 10µM* | -9%
S=c1[nH]nc(CN2CCCC2)n1Cc1ccccc1 | -10 | -20% | -4% | 3.5µM* | 50µM* | 11%
SMILES | PI5P4K alpha inh | PLK1 PBD block | BAZ2B inh | JMJD2A Tudor inh | G9a block | HP1b chromo inh
CCOc1cc(N2CCOCC2)c(OCC)cc1NC(=O)Cc1ccccc1 | -4 | -10% | u | -31% | x | 3%
COc1ccc(Cl)cc1NC(=O)c1nn(C)c2c1CS(=O)(=O)c1ccccc1-2 | x | x | -13% | -13% | -10%[59 µM] | 3%
COC(=O)N/N=C\c1cccc(OC(=O)c2cccs2)c1 | 1 | -3% | -12% | -13% | 15%[59 µM] | 35%
COc1ccccc1/C=C/C=N/N1CCN(Cc2cccc3ccccc23)CC1 | -3 | 3% | 32µM* | 11µM* | u | u
COc1cccc(C2c3c(ncn(-c4cccc(C#N)c4)c3=N)Oc3ccc4ccccc4c32)c1 (stereo not drawn) | x | x | x | 79µM* | x | x
Cc1cc(OCC(=O)N2CCOCC2)ccc1[N+](=O)[O-] | 0 | -3% | -4% | -3% | -9%[59 µM] | 26%
Cn1cnnc1SCC(=O)NCc1ccccc1 | 1 | 7% | -4% | 4% | 1%[12.7 µM] | 23%
CCOc1ccc(NC(=O)Cn2sc3nc(C)cc(C)c3c2=O)cc1 | -71* | 0.95µM* | -37% | 0.89µM* | 0.28µM* | 5.6µM*
COc1ccccc1CNC(=O)C(=O)c1cn(CC(=O)N2CCCC2)c2ccccc12 | 1 | -9% | -23% | -19% | 23% | 36%
CC1=Nn2c(nnc2-c2ccccc2Cl)SC1 | 0 | -22% | 1% | -27% | 22µM* | 50%
CCOC(=O)CSc1nc2sc(C(=O)O)c(C)c2c(=O)[nH]1 | -76* | 1% | 3% | -6% | 79µM* | 33%
Cc1nonc1C(=O)N/N=C/c1ccncc1 | 1 | -2% | -18% | -13% | x | 34%
CCOC(=O)c1c(C)[nH]c(C)c1S(=O)(=O)N1CCCC(C(=O)N2CCN(c3cccc(Cl)c3)CC2)C1 (stereo not drawn) | x | x | u | u | u | -5%
CN(C)c1ccc(/C=N/c2cc(-c3ccccc3)nn2-c2ccccc2)cc1 | x | 2% | 10µM* | u | u | -23%

Screens deposited in PubChem by National Center for Advancing Translational Sciences (NCATS).
